Reference: PMC4336329 (PLoS ONE, 2015)
About 14,000 (4.5%) of roughly 310,000 compounds showed an effect of 50% or more. Effects have a minus sign here. Shown is part of a subset that was picked to be rich in strong results.

Target: human ether-à-go-go-related gene (hERG) potassium channel (human, UniProt Q12809)
Assay: primary screen, population patch clamp on CHO cells stably expressing hERG; higher = less effect of the substance
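Further: peak tail current of the secondary pulse compared with the same well before compound.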

Sequence of human ether-à-go-go-related gene (hERG) potassium channel (Q12809 whole entry, looked up): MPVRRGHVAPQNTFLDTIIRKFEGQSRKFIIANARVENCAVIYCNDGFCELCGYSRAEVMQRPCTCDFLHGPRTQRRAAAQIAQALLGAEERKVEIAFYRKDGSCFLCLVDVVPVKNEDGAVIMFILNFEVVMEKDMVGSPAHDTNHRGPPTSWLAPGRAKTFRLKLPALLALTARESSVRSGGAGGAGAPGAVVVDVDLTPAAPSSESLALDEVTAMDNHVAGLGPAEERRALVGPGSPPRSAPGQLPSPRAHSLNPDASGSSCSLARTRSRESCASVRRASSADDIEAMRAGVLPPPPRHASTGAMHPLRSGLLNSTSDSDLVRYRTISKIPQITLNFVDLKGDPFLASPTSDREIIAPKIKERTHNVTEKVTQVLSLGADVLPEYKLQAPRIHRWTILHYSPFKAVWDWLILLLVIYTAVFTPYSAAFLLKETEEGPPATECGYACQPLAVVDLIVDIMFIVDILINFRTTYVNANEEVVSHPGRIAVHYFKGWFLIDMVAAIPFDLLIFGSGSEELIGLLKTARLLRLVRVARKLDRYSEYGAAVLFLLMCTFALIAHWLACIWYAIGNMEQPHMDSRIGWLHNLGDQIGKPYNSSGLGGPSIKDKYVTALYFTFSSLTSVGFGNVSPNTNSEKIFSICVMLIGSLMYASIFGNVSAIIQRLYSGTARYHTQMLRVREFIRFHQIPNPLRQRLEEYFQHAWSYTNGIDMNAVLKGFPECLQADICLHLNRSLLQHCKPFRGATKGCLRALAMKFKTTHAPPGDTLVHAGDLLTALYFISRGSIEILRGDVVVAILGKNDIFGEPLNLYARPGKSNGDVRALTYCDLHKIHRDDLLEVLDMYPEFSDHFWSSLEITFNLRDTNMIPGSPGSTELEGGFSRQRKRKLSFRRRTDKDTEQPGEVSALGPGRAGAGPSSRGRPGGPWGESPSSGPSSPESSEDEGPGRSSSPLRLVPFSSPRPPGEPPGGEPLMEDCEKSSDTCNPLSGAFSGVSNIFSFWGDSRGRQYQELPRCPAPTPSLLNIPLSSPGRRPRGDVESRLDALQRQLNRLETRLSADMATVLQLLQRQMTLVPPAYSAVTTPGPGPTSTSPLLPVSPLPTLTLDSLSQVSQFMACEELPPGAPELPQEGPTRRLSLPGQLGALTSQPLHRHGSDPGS

Row | SMILES | hERG current change (%, negative = inhibition) at 10uM [%]
1 | O=C(O)CCCC(=O)Nc1ccc(N=Nc2ccccc2)cc1 | 14.5
2 | CCNc1nc(SC(C)C(=O)Nc2ccccc2)nc(N(C)C)n1 (stereo not shown) | 11.8
3 | Cc1ccc(-n2cc(CNCCCN3CCCC3=O)c(-c3ccc(F)cc3)n2)cc1 | -72.1
4 | Oc1ccc[nH+]c1SCc1ccccc1.[Br-] | 12.7
5 | CC(=O)c1cccc(OCC(O)CNCCc2ccc(Cl)cc2)c1 (stereo not shown) | -49
6 | O=C(c1ccccc1F)N1CCN(c2ccccn2)CC1 | 4.54
7 | CSc1nccc(-c2nn(-c3ccc(C)cc3)ccc2=O)n1 | -15
8 | O=C(CCc1nc2ccccc2c(=O)[nH]1)N1CCN(c2ccc(F)cc2)CC1 | -68
9 | O=C(c1cccc(S(=O)(=O)N2CCCC2)c1)N1CCN(c2ccccc2)CC1 | -13
10 | Cc1ccc(S(=O)(=O)N2[C@@H](c3ccc(Cl)cc3)C(C(=O)O)=CC[C@H]2c2ccc(Cl)c(Cl)c2)cc1 | 11.1
11 | CCN1CCN(C(=O)/C=C/c2ccc([N+](=O)[O-])cc2)CC1 | -64.2
12 | CC(C)N(Cc1nc(-c2ccc(Cl)cc2)no1)C(=O)CCC1CCCC1 | -7.81
13 | O=C(Nc1ccccc1C(=O)Nc1ccccc1)c1cccs1 | -0.413
14 | O=C(N/N=C/c1cn(-c2cccs2)nc1-c1ccccc1)c1ccc(O)cc1 | 13.8
15 | Cc1ccc(N=C2NC(=O)C(CO)(CO)S2)cc1 | 16.1
16 | O=C(Nc1cc2c(oc1=O)CCCC2=O)c1cccc(Cl)c1 | 4.61
17 | Cn1c(SCc2ccc(C#N)cc2)nnc1-c1ccncc1 | -19.7
18 | CCc1ccc(C(C(=O)NC2CCCC2)N(C(=O)/C=C/C(=O)Nc2cc(C)on2)c2ccccc2C)cc1 (stereo not shown) | 9.58
19 | COc1ccc(C(CNC(=O)c2ccco2)N2CCCCC2)cc1 (stereo not shown) | -5.74
20 | Clc1ccc(CSc2nnc(-c3cccnc3)n2Cc2ccco2)c(Cl)c1 | -68.7
21 | O=C(Cn1c(=O)cnc2ccccc21)Nc1cccc(S(=O)(=O)N2CCCCC2)c1 | -50.3
22 | COc1cccc(NC(=S)N2CCN(C/C=C/c3ccccc3)CC2)c1 | -44.7

Row | SMILES | hERG current change (%, negative = inhibition) at 10uM [%]
23 | Cl.Clc1ccc(CN2C3=NCCN3c3ccccc32)cc1 | -69.5
24 | CC(C)(C)C(=O)Nc1ccc2c(c1)OCCOCCOc1cc(NC(=O)C(C)(C)C)ccc1OCCOCCO2 | -65.5
25 | O=C(NC1(Cc2ccccc2)CCN(CCc2cccs2)C1=O)c1ccccc1 (stereo not shown) | -1.81
26 | Cc1c(OC(=O)c2ccc([N+](=O)[O-])cc2)c2c(c[n+]1C)COC(C)(C)OC2.[I-] | 9.15
27 | Cc1cc(C(=O)CSc2nnc(-c3ccc(F)cc3)o2)c(C)n1CC1CCCO1 (stereo not shown) | -7.13
28 | CCOC(=O)C(Cc1ccccc1)NC(=O)CCCC(=O)c1ccccc1 (stereo not shown) | 0.911
29 | O=C(Nc1cc(=O)[nH]c2nc(-c3ccccc3)nn12)c1ccccc1Cl | 15.3
30 | c1cnc(Sc2ccc3nnnn3n2)nc1 | -56.4
31 | Cc1cc(OCCCn2ccnc2)ccc1[N+](=O)[O-].O=C(O)C(=O)O | -2.51
32 | COc1ccc(CCN=c2c([N+](=O)[O-])nn(-c3cccc(C)c3)n2O)cc1OC | -34.1
33 | COc1ccc(C(C(=O)NC2CCCC2)N(C(=O)c2snc(-c3ccc(F)cc3)c2N)c2ccc(F)cc2)cc1 (stereo not shown) | 1.29
34 | Cc1cc(C(=O)CSc2nc3ccccc3[nH]2)c(C)n1CC1CCCO1 (stereo not shown) | -12.5
35 | O=C(NC1CCCCC1)c1cc([N+](=O)[O-])ccc1N1CCOCC1 | -13.8
36 | Cc1cc(Cl)ccc1C(=O)C1CCCN(C2CCSCC2)C1 (stereo not shown) | -74.3
37 | COc1ccc2nc(SC)c(C#N)cc2c1 | 15.1
38 | CC(c1nnc(SCC(=O)N2CC(=O)Nc3ccccc32)n1Cc1ccccc1)N(C)C (stereo not shown) | 5.73
39 | Cn1cc(-c2ccccc2C(N)=O)c(=O)c2ccccc21 | 5.37
40 | COCCCNc1ncnc2sc3c(c12)CCC(C)C3 (stereo not shown) | -24.5
41 | COCCNC(=O)CCC1CCN(Cc2cccc(-c3ccc(C)o3)c2)CC1 | -25.3
42 | Cc1nn(C)c(Oc2cccc(Cl)c2)c1C#N | 8.31
43 | Cc1ccc2[nH]c3c(c2c1)CCNC3=O | 4.86
